Test results: PubChem BioAssay (NCI)
This is part of a sample that, as a whole, favours compounds with a hit. Of some 83,000 tested, about 20% had one in any assay.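 Activity criterion: percent growth below 10, measured after cells in 96-well plates were exposed to a single compound concentration for 48 hours.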 Unmarked numbers belong to inactive results. The source made the active and inactive calls.

Test system: TK-10 renal
Experiment: NCI-60 one-dose screen, 48 h (100 = growth as untreated, 0 = no growth, -100 = all killed)
Conditions: 10 µM unless noted

| SMILES | growth |
| --- | --- |
| NC1=CC(=O)C(=O)c2ccccc21 | 114% |
| NC(CC(=O)O)C(=O)OCc1ccccc1 (stereo not drawn) | 122% |
| Cc1ccn2c(-c3csc(Nc4cccc(O)c4)n3)c(C)nc2c1 | 57.2% |
| COc1ccc(C(=O)c2sc3nc(-c4ccccc4OC)ccc3c2N)cc1OC | 79.7% |
| Cc1nn(-c2nc3ccccc3[nH]2)c2c1C(c1ccc3c(c1)OCO3)CC(=O)N2 (stereo not drawn) | 69.4% |
| COc1cnc2c(c1)C(=O)c1c-2n(CCCN2CCCC2)c(=O)c2cc([N+](=O)[O-])ccc12 | 13.2% |
| Cc1cc(Nc2nc(N3CCOCC3)nc3ccccc23)n[nH]1 | 47.2% |
| O=c1c(/C=C/c2ccco2)nnc(SCCN2CCOCC2)n1/N=C/c1ccc([N+](=O)[O-])cc1 | 154% |
| Nc1nc2ccc(-c3nc4ccc5[nH]ncc5c4c4c3CCC4)cc2s1 | 22.3% |
| COc1ccc(C(=O)c2sc3nc4c(cc3c2N)CCCC4)cc1OC | 83% |
| O=C1Nc2c(ccc(Cl)c2Cl)/C1=C/c1cc(Br)c(O)c(Br)c1 | 96.7% |
| Cn1c2c(Cl)c(Cl)ccc2c2ccn3c(=O)c4ccccc4nc3c21 | 162% |
| C/C(=C(/c1ccc(O)cc1)c1ccc(Cl)cc1)c1ccccc1 | -63.7% (active) |
| Oc1ccc2c(=S)cc(-c3ccc(Br)cc3)oc2c1O | 103% |
| COc1cccc(-n2cc(-c3nc(Nc4cc(C)[nH]n4)c4ccccc4n3)nn2)c1 | 33.3% |
| O=C([C@@H](COCc1ccccc1)N1C(=O)[C@@H](N2C(=O)OC[C@@H]2c2ccccc2)[C@H]1/C=C/c1ccccc1)N1CCC(CCN2CCCCC2)CC1 | 59.8% |
| COc1ccc(-c2cc(/C=C3\C(=O)Nc4ccc(Cl)cc43)[nH]n2)cc1 | 86.9% |
| CNC(=S)N/N=C/CSC/C=N/NC(=S)NC | 103% |
| CCCCCCCCOC(=O)CC[C@@H](C)[C@H]1CC[C@H]2[C@@H]3[C@H](OC(=O)CCN)C[C@@H]4C[C@H](OC(=O)CCN)CC[C@]4(C)[C@H]3C[C@H](OC(=O)CCN)[C@]12C | 136% |

| SMILES | growth |
| --- | --- |
| O=C1C=CC(=O)N1c1ccc(Cc2ccc(N3C(=O)C=CC3=O)cc2)cc1 | 92.4% |
| N#CC1=C(N)Oc2c(ccc3ccccc23)C1c1cccs1 (stereo not drawn) | 77.6% |
| Cc1cc(Nc2nc(N3CCNCC3)nc3ccccc23)n[nH]1 | 60.5% |
| COc1cc(/C=N/N(C)C)ccc1O | 94.5% |
| CCN(CC)CC(O)CNc1c2ccc([N+](=O)[O-])cc2nc2cc(OC)c(OC)cc12 (stereo not drawn) | 2.27% (active) |
| O=C1Nc2ccc(Br)cc2C12CC(c1ccccc1)=NN2 (stereo not drawn) | 77.8% |
| O=C1C=CC(=O)c2c1nc1n2CCCC1 | 109% |
| Cc1cc(=O)oc2cc(Oc3nc(-c4cccs4)cn4c(-c5cccs5)cnc34)ccc12 | 53.9% |
| COc1ccc(-c2nc(Nc3cc(C)[nH]n3)c3ccccc3n2)cc1 | 53.3% |
| O=C1Nc2ccccc2/C1=C/C(=N/c1nnc(-c2ccc(Cl)cc2)s1)c1ccccc1 | -36.4% (active) |
| Nc1cc2nc3ccccc3sc-2cc1=O | 137% |
| Cc1csc2ccc(Cl)cc12 | 99.4% |
| Cc1ccc(NC(=O)c2sc3nc4c(cc3c2N)C(=O)CCC4)cc1C | 59.9% |
| Cc1ccc2c(c1)n([O-])c1cc(Cl)ccc1[n+]2=O | 130% |
| CC(C)[C@@H]1CC[C@]2(C(=O)NCCCCN=C(N)N)CC[C@]3(C)[C@H](CC[C@@H]4[C@@]5(C)CCC(=O)C(C)(C)[C@@H]5CC[C@]43C)[C@@H]12 | 88.7% |
| COC1C/C(=N\O)C2OC(c3ccccc3)OCC2O1 (stereo not drawn) | 112% |
| COc1cc(-c2c3sc(=O)[nH]c3nc3c2c(=O)[nH]n3C(C)C)cc2c1OCO2 | 114% |
| CCOC(=O)C(C#N)C1CCCCC1 (stereo not drawn) | 91.5% |
| Cc1cc(Nc2nc(-c3cccnc3)nc3ccccc23)n[nH]1 | 59.8% |
